Experimental data taken from publication PMC7826789 (International Journal of Molecular Sciences, 2021).

Key:
Conditions in all cases: Compound Concentration (nM):1000
[1] = system: T1, RSK3(Kin.Dom.1-N-terminal)
T1 construct: gene RPS6KA2

[2] = system: T2, RSK3(Kin.Dom.2-C-terminal)
T2 construct: gene RPS6KA2

[3] = system: T3, RSK4(Kin.Dom.1-N-terminal)
T3 construct: gene RPS6KA6

[4] = system: T4, RSK4(Kin.Dom.2-C-terminal)
T4 construct: gene RPS6KA6

S6K1 = system: T5, S6K1
T5 construct: gene RPS6KB1

SBK1 = system: SBK1
SGK2 = system: SGK2
SGK3 = system: SGK3
SGK = system: T6, SGK
T6 construct: gene SGK1

SIK2 = system: SIK2
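Also: KINOMEscan scanMAX binding as percent activity remaining versus control; lower means stronger binding.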

SMILES	Percent Control [1]	Percent Control [2]	Percent Control [3]	Percent Control [4]	Percent Control (S6K1)	Percent Control (SBK1)	Percent Control (SGK2)	Percent Control (SGK3)	Percent Control (SGK)	Percent Control (SIK2)
CCc1ccc(Oc2nccc(-c3c(-c4ccc(F)cc4)ncn3C3CCNCC3)n2)cc1 [SB-242719]	92%	94%	93%	79%	93%	100%	100%	77%	100%	66%
COc1cccc(-c2c[nH]c3c(N/N=C/c4ccncc4)ncnc23)c1 [GW814408X]	100%	100%	49%	100%	84%	83%	38%	59%	22%	17%
Cl.O=C(O[C@H]1CN[C@H](C#Cc2cc3ncnc(Nc4ccc5c(cnn5Cc5ccccc5)c4)c3s2)C1)N1CCOCC1 [GSK200398A]	92%	89%	80%	83%	100%	100%	97%	99%	99%	69%
CC1=C(C(=O)Nc2ccc3[nH]ncc3c2)C(c2ccc3ccccc3c2)CC(=O)N1 (centres unmarked) [GSK270822A]	84%	100%	67%	95%	67%	48%	69%	42%	69%	86%
COc1ccc(COc2ccc(Cc3cnc(N)nc3N)cc2OC)cc1 [GW632580X]	79%	89%	98%	93%	85%	100%	95%	72%	100%	93%
COc1cc(N2CCN(C(C)C)CC2)ccc1Nc1nc(Nc2ccc(F)cc2C(=O)NC[C@@H](O)CO)c2cc[nH]c2n1 [GSK1392956A]	67%	72%	55%	86%	94%	64%	100%	91%	99%	100%
O=C(Nc1n[nH]c2nc(-c3ccc(O)cc3)c(Br)cc12)C1CC1 [SB-725317]	96%	100%	19%	100%	100%	100%	100%	88%	100%	100%
Cl.O=C(Nc1ccc(Oc2ccc3[nH]c(NC(=O)c4ccco4)nc3c2)cc1)Nc1cc(C(F)(F)F)ccc1F [GW683134A]	92%	100%	100%	100%	43%	100%	100%	100%	100%	100%
COC(=O)Nc1nc2ccc(Oc3ccc(NC(=O)Nc4cc(C(F)(F)F)ccc4F)cc3)cc2s1.Cl [GW693917A]	65%	91%	76%	79%	54%	100%	80%	78%	87%	68%
CN(C)c1cc2c(Nc3ccc4c(cnn4Cc4ccccc4)c3)ncnc2cn1 [GW282974X]	100%	93%	75%	74%	95%	100%	99%	99%	98%	71%
COc1ccc2cc(-c3c(-c4ccncc4)nc(-c4ccc(S(C)(=O)=O)cc4C)n3C)ccc2c1 [SB-633825]	98%	100%	60%	83%	66%	78%	59%	73%	94%	100%
COc1cc(C)c(N(C)C(=O)CN(C)C)cc1Nc1nc(Nc2cccc(F)c2C(N)=O)c2cc[nH]c2n1 [GSK2219385]	79%	90%	75%	82%	100%	100%	92%	92%	92%	100%
O=C1Nc2ccc(C(=O)c3ccco3)cc2C1=Cc1cc(Cl)c(O)c(Cl)c1 [GW406108X]	74%	51%	53%	32%	74%	100%	100%	74%	83%	100%
COc1cc(C=NNc2ncnc3c2cnn3-c2ccccc2)ccc1O [GW513184X]	100%	100%	90%	100%	100%	100%	66%	85%	50%	61%
COc1ccc2[nH]c3c4[nH]c5ccc(OC)cc5c4c4c(c3c2c1)C(=O)NC4=O [GW296115X]	28%	69%	5.8%	61%	21%	95%	46%	8.1%	6.8%	9.9%
Cl.O=C(Nc1ccc(Oc2ccc3[nH]c(NC(=O)c4ccccc4)nc3c2)cc1)Nc1cc(C(F)(F)F)ccc1F [GW709042A]	100%	100%	99%	100%	52%	100%	100%	90%	100%	100%
COc1ccc2c(-c3ccnc(Nc4cccc(OC(F)(F)F)c4)n3)cnn2n1 [GW810372X]	100%	99%	99%	100%	87%	100%	100%	79%	100%	100%
Nc1ncnc2occ(-c3ccc(NC(=O)Nc4cc(C(F)(F)F)ccc4F)cc3)c12 [GW770249X]	66%	59%	87%	100%	21%	100%	100%	83%	100%	100%
COc1cc(/C=N/Nc2ncnc3[nH]ncc23)ccc1O [GW578748X]	100%	100%	45%	100%	40%	16%	40%	7.1%	1.5%	83%
CN(C)CCNC(=O)Nc1ccc(N(C)c2ccnc(Nc3ccc(CS(C)(=O)=O)cc3)n2)cc1.Cl [GW830900A]	100%	94%	74%	87%	85%	95%	80%	84%	48%	73%
Cl.c1ccc(Cc2nc3ccc(Nc4ncnc5ccccc45)cc3[nH]2)cc1 [GR269666A]	100%	100%	100%	98%	100%	100%	100%	81%	100%	82%
CC1=C(C(=O)Nc2ccc3[nH]ncc3c2)C(c2ccc(Cl)c(Cl)c2)CC(=O)N1 (centres unmarked) [GSK299115A]	100%	89%	69%	80%	67%	73%	81%	48%	72%	87%
CC(C)COC(=O)c1ccc2c(c1)/C(=C/Nc1ccc(S(N)(=O)=O)cc1)C(=O)N2 [GW416981X]	100%	100%	43%	100%	65%	71%	79%	18%	31%	94%
COc1cccc(-n2ncc3c(N/N=C/c4ccncc4)ncnc32)c1 [GW784752X]	100%	98%	94%	100%	93%	63%	83%	77%	57%	75%
NS(=O)(=O)c1ccc(N/N=C2\C(=O)Nc3ccc(C(=O)NCCc4c[nH]cn4)cc32)cc1 [GW300660X]	100%	100%	45%	100%	76%	100%	100%	12%	26%	100%
CCS(=O)(=O)c1ccc(OC)c(Nc2ncc(-c3cccc(F)c3)o2)c1 [GW621970X]	100%	100%	100%	100%	93%	100%	100%	98%	100%	63%
NS(=O)(=O)c1ccc(N/N=C2\C(=O)Nc3ccc(Cl)cc32)cc1 [GW280670X]	100%	100%	99%	100%	98%	100%	100%	77%	100%	100%
CN1CCN(C(=O)c2ccc(NC(=O)Nc3ccc(N(C)c4ccnc(Nc5ccc(CS(C)(=O)=O)cc5)n4)cc3)cc2)CC1.Cl [GW830263A]	84%	89%	74%	84%	37%	65%	73%	79%	57%	56%
COc1ccccc1-c1cc(/C=C2\C(=O)Nc3ncc(Br)cc32)cc(Br)c1O [GW442130X]	100%	100%	100%	100%	100%	95%	85%	94%	71%	100%
